12-LOX inh – ALOX12 (human) lipoxygenase inhibition | hit rate 1.1% among 580,000 | AID 1671190 | Potency, µM (series often up to 108 µM), usual class: inhibitors | purified 12hLO, xylenol orange hydroperoxide absorbance | P18054
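Purified human 12hLO at 150 nM in 25 mM Hepes, 0.01% Triton X-100, pH 7.0, preincubated 15 min at room temperature with compound. Reaction started with 40 uM arachidonic acid, 30 min at room temperature. Hydroperoxide measured by Fe-xylenol orange, 573/405 nm absorbance ratio.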
Sfp PPTase inh – Sfp phosphopantetheinyl transferase inhibition; Q9F4F7; Biochemical Sfp PPTase activity, qHTS; hit rate 3.5% among 310,000; Potency, µM, most hits filed as inhibitors;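 further: the enzyme is Sfp with the accession as filed and its product quenches rhodamine fluorescence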
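Sfp 15 nM + cpd, 15 min RT; start w/ rhodamine-CoA 5 uM, BHQ-2-YbbR 12.5 uM (final); 50 mM Hepes pH 7.6, 10 mM MgCl2, 0.01% NP-40, 0.01% BSA; read 525/598 nm at 0 and 30 min.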
VDR inhibitor – vitamin D3 receptor (human) inhibition; P11473; VDR-SRC2-3 peptide fluorescence polarization, 2 h; Potency, µM, usual class: inhibitors; hit rate 0.93% among 400,000
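Fluorescence polarization assay of small-molecule disruption of VDR binding to coregulator peptide SRC2-3. Compounds and controls pin-transferred, then read after 2 h incubation at ambient room temperature.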
G9a block – G9a (human) methyltransferase inhibition. G9a H3K9 monomethylation, AlphaScreen, 2 h. Potency, µM (titrated, usually from 102 µM), actives largely listed as inhibitors. hit rate 8.8% among 350,000. AID 504332; further: nearly all actives have a fitted effect of over 75% in size
Target sequence (Q96KQ7 913-1193 limits assumed): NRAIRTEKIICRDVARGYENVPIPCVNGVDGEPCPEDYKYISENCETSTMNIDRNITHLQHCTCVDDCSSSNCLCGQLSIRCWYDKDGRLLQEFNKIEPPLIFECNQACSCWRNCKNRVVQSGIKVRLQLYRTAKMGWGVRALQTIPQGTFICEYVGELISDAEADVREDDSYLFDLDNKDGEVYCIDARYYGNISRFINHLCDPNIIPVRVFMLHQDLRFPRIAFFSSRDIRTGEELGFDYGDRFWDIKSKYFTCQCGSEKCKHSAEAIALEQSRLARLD
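Compounds were preincubated with 20 nM G9a for 15 min, after which biotinylated H3K9 peptide (500 nM) and SAM (20 uM) started a 2 h room-temperature reaction. Monomethylated product was quantified by antibody-based AlphaScreen chemiluminescence.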
Glioma ERSR ind – ER stress response induction in glioma; U87-MG GRP78 promoter luciferase reporter, 16 h; Potency, µM, most hits filed as activators; hit rate 0.02% among 420,000; further: series mostly up to about 76 µM; nearly all actives have a fitted effect of over 35% in size
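Stably transfected U87-MG human glioma cells carrying a GRP78-based luminescent sensor were seeded at 1000 cells/well, pin-dosed with compounds and incubated 16 h. Luciferase reagent was then added, and end-point luminescence was read after 10 min at room temperature.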
A number is an active result; 0 = inactive; ? = inconclusive; - = not tested or not shown; [ ] = remark or other dose. Only a selection was taken, and hits are over-represented in it overall. The call rests on the fitted dose curve; in most records, active means well fitted curve in the direction sought with a large enough effect; inconclusive means small, poorly fitted or top-dose-only effect, or another doubt; inactive means no such curve, though single readings can be large; an effect the other way counts as inactive or inconclusive.

SMILES	12-LOX inh	Sfp PPTase inh	VDR inhibitor	G9a block	Glioma ERSR ind
CCNC(=O)c1sc(=S)n(-c2ccc(C)cc2)c1N	?	56µM	0	32µM	0
O=C(CSc1nccn1-c1ccc(Cl)cc1)NCc1ccc2c(c1)OCO2	0	0	0	50.1µM	0
CCOc1ccccc1NC(=O)COC(=O)C1CC(=O)N(c2c(C)cccc2C)C1 (configuration not stated)	0	0	0	56µM	0
N#Cc1cccc(-c2cn3c(n2)N(C(=O)Cc2cccs2)CCC3)c1	0	-	-	-	-
Cc1ccc(Cc2c(-c3ccco3)nc3ccc(C)cn23)cc1	?	-	-	-	0
COc1ccc(/C=N/n2cnc3c([nH]c4ccc(F)cc43)c2=O)cc1CN1CCCC1	0	0	0	40µM	0
COc1ccccc1CNC(=O)CSC1=NCCS1	0	0	?	?	0
Cc1csc(NC(=O)c2ccc(C)c([N+](=O)[O-])c2)n1	?	?	0	10µM	0
Cn1c(=O)c2c(ncn2CC(=O)Nc2cccc(S(=O)(=O)Nc3ccccc3F)c2)n(C)c1=O	?	56µM	0	-	0
O=C1CC(c2ccccc2OCc2ccccc2F)c2cn[nH]c2N1 (configuration not stated)	0	-	-	-	-
COc1ccccc1/C=C/C=N/n1c(C2CCCCC2)n[nH]c1=S	?	0	0	3.16µM	0
COc1ccc(-c2ccc(SCC(=O)c3ccccc3)nn2)cc1OC	0	0	0	50µM	0
CCOc1cc(CNc2ccc(N3CCCCC3)cc2)cc(Br)c1OCC(=O)NC(C)(C)C	?	0	0	10µM	0
COc1ccc2c(c1)C1NC(=S)NC(C)(O2)C1C(=O)Nc1ccc(Cl)cc1 (configuration not stated)	40µM	0	0	0	0
Cc1ccc2oc(=O)c(/C=C(\O)CC(C)C)nc2c1	0	0	0	50µM	0
Nc1nc2c(s1)C(c1cc(Cl)ccc1F)CC(=O)N2 (configuration not stated)	35.5µM	-	-	-	-
Cc1cc(C(=O)OCC(=O)Nc2ccccc2F)c2ccccc2n1	0	-	-	-	-
Cc1cc(C)cc(N(CC(=O)Nc2ccccc2C(=O)NCC2CCCO2)S(C)(=O)=O)c1 (configuration not stated)	0	-	-	-	-
Clc1cccc(Cc2c(-c3cccc(Br)c3)nc3ccc(Cl)cn23)c1	?	-	-	-	0
COC(=O)c1c(C)n(-c2ccc(OC)cc2)c2ccc(O)cc12	?	44.7µM	0	?	0
Cc1nc2ccccc2c(C)c1C(=O)OCC(=O)NCC1CCCO1 (configuration not stated)	0	-	-	-	-
COc1ccc(-c2nn(-c3ccccc3)cc2/C=N/NC(=O)c2ccc3c(c2)OCO3)cc1	-	0	-	0[12.7 µM]	-
Cn1c(SCc2nnc(-c3ccccc3Br)o2)nc2sc3c(c2c1=O)CCC3	0	79µM	0	0	0
Fc1nc(F)c(F)c(Sc2nc3ccccc3s2)c1F	0	-	-	-	-
CCCCNC(=S)NC(C)(C)CO	?	0	0	11µM	0
SMILES	12-LOX inh	Sfp PPTase inh	VDR inhibitor	G9a block	Glioma ERSR ind
CCSc1ccccc1C(=O)NC(C)(C)C	0	-	-	-	-
NC(=O)c1cc2ccccc2o/c1=N\NC(=O)c1ccccc1O	0	0	0	31.6µM	0
COc1ccc(-c2noc3c2-c2nc(-c4ccccc4)sc2CC3)cc1	?	-	0	-	0
Oc1oc(-c2ccco2)nc1C=Nc1ccccc1	0	0	0	0[12.7 µM]	0
CN(Cc1ccc(Cl)c(Cl)c1)Cc1nc2ccccc2o1	0	-	-	-	-
CC1=C([N+](=O)[O-])C(c2ccccc2)C2=C(N1)c1ccccc1C2=O (configuration not stated)	?	?	0	10µM	0
COC(=O)[C@H](C)[C@@H]1C[C@@]1(C)[C@@H](NC(=O)OCc1ccccc1)c1ccccc1	0	0	0	0	0
COc1ccc(C)cc1Nc1nc2ccccc2nc1NS(=O)(=O)c1cccc2nsnc12	0	-	-	-	-
N#Cc1c(-c2cccc(Br)c2)cc(-c2ccco2)[nH]c1=O	17.8µM	?	0	11.2µM	0
Cc1c(NC(=O)C2CCN(S(=O)(=O)Cc3ccc(F)cc3)CC2)c(=O)n(-c2ccccc2)n1C	0	-	-	-	-
COc1ccc(Oc2ccc(CNc3ncccn3)cn2)cc1	0	-	-	-	-
CCc1c(C)sc2c1c1nc(-c3cccnc3)nn1c(=O)n2CC(=O)N1CCOCC1	0	-	-	-	-
O=S(=O)(Nc1ccc(NS(=O)(=O)c2ccccc2)c(Cl)c1)c1ccccc1	0	-	0	-	0
Cc1cc(C)c2nc(N(CCCN(C)C)C(=O)c3ccc4c(c3)OCCO4)sc2c1	?	-	0	50.1µM	0
CC(Sc1nc(C(F)(F)F)nc2ccccc12)C(=O)N1CCCC1 (configuration not stated)	0	-	-	-	-
CCc1ccc(OCC(=O)Nc2ncn[nH]2)cc1	0	0	0	?	0
COc1ccc(C(CC(=O)NCc2ccccc2)Sc2n[nH]c(-c3ccc(Cl)cc3)n2)cc1 (configuration not stated)	0	0	0	25µM	0
c1ccc(CN2C[C@@H]3CC[C@H](C2)N(Cc2ccc4nsnc4c2)C3)nc1	0	-	-	-	-
COc1cccc(OC)c1-c1c(-c2ccccc2)ncn1CCCSC	0	-	-	-	-
CN(C)c1ccc(NC(=O)c2cccc(S(=O)(=O)NCc3cccs3)c2)cc1	0	-	-	-	-
COc1ccc(CCN2CN(S(=O)(=O)c3ccccc3)c3nc4ccccc4nc32)cc1	0	0	0	?	0
Cc1cc(/C=C2\SC(=S)NC2=O)c(C)n1C	?	0	0	40µM	0
Cc1ccc(C)c(NC(=S)NNC(=O)c2csc3c2CCCC3)c1	?	0	0	0[12.7 µM]	0
COc1ccccc1N1CCN(CC(=O)N2CCCC2)CC1	0	50µM	0	0[12.7 µM]	0
O=C(COC(=O)c1cnccn1)N=c1sccn1Cc1ccccc1Cl	0	-	0	56µM	0
SMILES	12-LOX inh	Sfp PPTase inh	VDR inhibitor	G9a block	Glioma ERSR ind
Cc1nc(-c2ccc3c(c2)OCCO3)cs1	0	?	0	32µM	0
O=C1CC(c2ccccc2)N(Cc2ccncc2)CCCN(C(=O)COc2ccc(F)cc2)CCN1 (configuration not stated)	0	-	-	-	-
O=C(c1cnccn1)N1CCC[C@@]2(CCN(c3cccc(-c4ccccc4)c3)C2)C1	0	0	28µM	0[12.7 µM]	0
Cc1ccc(-n2nc(C)c([C@H]3C=C[C@@H](OC(=O)Nc4cccc(C(F)(F)F)c4)C3)c2C)cc1Cl	0	-	-	-	-
Oc1cccc(C(=S)N2CCCCC2)c1	?	22.4µM	?	31.6µM	0
Oc1ccccc1/C=N/n1c(COc2ccccc2)n[nH]c1=S	0	?	0	2.5µM	0

Bioassay records from PubChem.
